A short description of experiment [1]: AP1 Signaling Pathway (AID 357).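 Also: ME-180 reporter cells stimulated with EGF at its EC50 level; % is scaled to controls: 0 for no effect and ±100 for the full control effect.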 The procedure, abridged: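 Modulation of EGF-driven AP-1 transcription was assessed with a beta-lactamase reporter in ME-180 cells. Compound and EC50 EGF were co-incubated 5 hours at 37 °C before 2.5-hour CCF4 loading at room temperature and dual-emission reading.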
Experiment [2] can be described thus: Cell Viability - BJ (AID 421; calls by dose curve;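 also: potency is read from the fitted curve at half-maximal effect; cells exposed to compound for 40 hours at 37 °C before readout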). As to conditions: BJ fibroblast viability, qHTS. In outline:
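Quantitative HTS: ATP depletion in BJ cells after 40 hr compound exposure in complete culture medium, detected with CellTiter-Glo; AC50 from standard Hill fits.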

Experiment [3] is described as follows: Cell Viability - Jurkat (AID 426;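 active = dose-dependent loss of cell ATP signal giving a full or clear fitted curve, ranked by lower potency value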; also: potency is read from the fitted curve at half-maximal effect). The note with it: qHTS. The procedure, abridged:
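Jurkat (clone E6-1, human T-cell leukemia) cells, 5000/well in complete medium, were exposed to compound for 40 hr at 37 °C. Viability was read as intracellular ATP by CellTiter-Glo luminescence; AC50 came from Hill fits of concentration-response data.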

A short description of experiment [4]: Cell Viability - Hek293 (AID 427;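 active = compounds whose dose-response curve shows a full or clear partial loss of cell viability, called from curve shape rather than a numeric limit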;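 also: potency is read from the fitted curve at half-maximal effect; cells exposed to compound for 40 hours at 37 °C before reading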). The note with it: qHTS. In outline:
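AC50 values derive from Hill-modelled concentration-response of ATP-based luminescence, normalized between DMSO-only and 100 uM tamoxifen controls. Cells were exposed in complete culture medium for 40 hr at 37 °C before detection.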
For orientation: In qHTS, concentration-response curves come from the screen itself.

Experiment [5] in a line: Cell Viability - HepG2 (AID 433; calls by dose curve;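 also: potency is read from the fitted curve at half-maximal effect; potency for ATP loss meaning cytotoxicity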). As to conditions: qHTS. The procedure, abridged:
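ATP luminescence (CellTiter-Glo) after 40 h compound exposure, 37 °C, HepG2, 1500 cells/well, complete medium. Normalized: DMSO = basal, 100 uM tamoxifen = 100% inhibition. AC50 via standard Hill equation.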

The nature of experiment [6]: Cell Viability - MRC5 (AID 434; calls by dose curve;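 also: potency is read from the fitted curve at half-maximal effect; potency reflects cytotoxicity seen as loss of intracellular ATP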). The note with it: MRC5 lung fibroblast viability, qHTS. In outline:
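MRC5 normal human lung fibroblasts (1500/well) were treated with compounds for 40 hr at 37 °C in complete medium, and viable cells were measured as intracellular ATP by CellTiter-Glo luminescence. AC50 came from Hill fits, normalized to DMSO and 100 uM tamoxifen.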

The nature of experiment [7]: Cell Viability - SK-N-SH (AID 435; calls by dose curve; also: potency is read from the fitted curve at half-maximal effect). As to conditions: SK-N-SH neuroblastoma cell viability qHTS. In outline: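 CellTiter-Glo ATP luminescence, 20 min RT read; cells pre-plated 5 hr, compound 40 hr at 37 °C, 1500 cells/well, complete medium. Normalized DMSO = 0, 100 uM tamoxifen = 100% inhibition; Hill-fit AC50.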
Experiment [8] is described as follows: NFAT Signaling Pathway (AID 444).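 Also: carbachol stimulus at about its EC50 of 1 µM final; % is scaled to controls: 0 for no effect and ±100 for the full control effect.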 The note with it: Jurkat NFAT-bla M1, carbachol, beta-lactamase ratio, 5 h. In outline:
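Jurkat cells carrying an NFAT-driven β-lactamase reporter and co-transfected muscarinic M1 receptor were treated with compound plus carbachol (1 uM final, an EC50 level) for 5 h at 37 °C. CCF4 loading followed for 1 h at RT; 460/530 nm ratio gave %activity.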

Experiment [9] can be described thus: Stat Signaling Pathway (AID 446).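 Also: ME-180 cervical cancer cells given 40 pM IL-6 alongside compound; SIE-controlled beta-lactamase reporter measured as 460/530 nm FRET emission ratio; % is scaled to controls: 0 for no effect and ±100 for the full control effect.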 In outline: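 IL-6/STAT signaling read in ME-180 cells via an SIE beta-lactamase reporter. Stimulus was 40 pM IL-6 (its AC50) for 5 hrs, so both activation and inhibition register.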
Experiment [10] concerns the target Glucocorticoid receptor (Homo sapiens) (UniProt P04150). The experiment can be described thus: GR-GFP Redistribution (AID 450;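 active = compounds whose dose series gives a full or clear partial fitted curve of increased nuclear translocation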; also: potency is read from the fitted curve at half-maximal effect). The note with it: U2OS GR-GFP nuclear translocation, laser cytometry, 2 h.
The target is the same in experiment [11]. Nature of the experiment: GR-EFC Redistribution (AID 451; calls by dose curve; also: potency is read from the fitted curve at half-maximal effect). As to conditions: CHO-K1 GR-EFC translocation, beta-gal luminescence, 2 h. The procedure, abridged:
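CHO-K1 cells stably expressing nuclear-localized β-gal enzyme acceptor and GR fused C-terminally to the enzyme donor fragment; ligand-driven nuclear translocation restores β-gal by complementation. Compounds titrated up to 46 uM final, 2 h at 37 °C; luminescence read.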

Experiment [12] deals with Mitogen-activated protein kinase 10 (Mus musculus) (UniProt Q61831). Nature of the experiment: JNK3 AlphaScreen Assay (AID 530).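 Also: kinase came from lysate of stimulated human HepG2 cells; signal reports phosphorylation of biotinylated GST-cJun 1-79 at Ser73 with 10 µM ATP; % is scaled to controls: 0 for no effect and ±100 for the full control effect.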 The procedure, abridged: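 JNK3 came from HepG2 lysates pre-activated with IL-1beta and TNF-alpha and phosphorylated biotinylated GST-cJun (1-79) at 10 uM ATP, pH 7.6, room temperature. Compounds were titrated. AlphaScreen signal used anti-phospho-cJun (Ser73) antibody.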
On the technique in general: Bead proximity is the source of the signal in Alpha formats.

Experiment [13] is described as follows: Cell Viability - N2a (AID 540; active = well fitted curve in the direction sought with a large enough effect; an effect the other way counts as inactive or inconclusive;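 also: plate controls were DMSO alone for no effect and tamoxifen control for full effect; nearly all actives have a fitted effect of over 45% in size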). As to conditions: N2a mouse neuroblastoma cell viability; activity change, negative = cytotoxicity: at 92.2 µM (top of the series). In outline:
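Mouse neuroblastoma N2a cells (1500/well) were preincubated 5 hr at 37 °C, then exposed to compounds for 40 hr at 37 °C in complete medium. Viability was read as intracellular ATP by CellTiter-Glo luminescence; AC50 from Hill fits.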

Experiment [14] is described as follows: Cell Viability - NIH 3T3 (AID 541; active = well fitted curve in the direction sought with a large enough effect; an effect the other way counts as inactive or inconclusive;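 also: plate controls were DMSO alone for no effect and tamoxifen positive control for full effect; nearly all actives have a fitted effect of over 25% in size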). As to conditions: NIH 3T3 cell viability, qHTS; activity change, negative = cytotoxicity: at 92.2 µM (top of the series). In outline:
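NIH 3T3 mouse embryo fibroblasts (1000 cells/well) were plated in complete medium and treated with compound for 40 hr at 37 °C. Viability was read as intracellular ATP by CellTiter-Glo luminescence; AC50 values came from Hill-equation fits of concentration-response data.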

Experiment [15] is described as follows: Cell Viability - HUV-EC-C (AID 542; active = well fitted curve in the direction sought with a large enough effect; an effect the other way counts as inactive or inconclusive; also: % is scaled to controls: 0 for no effect and ±100 for the full control effect; nearly all actives have a fitted effect of over 35% in size). In outline:
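HUV-EC-C normal human vascular endothelial cells, 1000 cells/well, pre-incubated 5 hr at 37 °C, then exposed to compounds for 40 hr at 37 °C in complete medium. Viability measured as intracellular ATP by CellTiter-Glo luminescence; AC50 from Hill fits.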

Experiment [16] in a line: Cell Viability - SH-SY5Y (AID 544; active = well fitted curve in the direction sought with a large enough effect; an effect the other way counts as inactive or inconclusive; also: nearly all actives have a fitted effect of over 55% in size; also: potency is read from the fitted curve at half-maximal effect;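 as to viability change, negative = cytotoxic: 0% = DMSO alone and -100% = 100 µM tamoxifen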). As to conditions: SH-SY5Y neuroblastoma cell viability; viability change, negative = cytotoxic: at 92.2 µM (top of the series). In outline:
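Human neuroblastoma SH-SY5Y cells (1500/well) in complete medium were exposed to compounds for 40 hr at 37 °C; intracellular ATP was then quantified by CellTiter-Glo luminescence after 20 min at room temperature. AC50 came from Hill-equation concentration-response fits.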

A short description of experiment [17]: Cell Viability - Renal Proximal Tubule (AID 545; active = well fitted curve in the direction sought with a large enough effect; an effect the other way counts as inactive or inconclusive;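 also: 0% = DMSO only and -100% = 100 µM tamoxifen; nearly all actives have a fitted effect of over 40% in size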). In outline:
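Rat kidney proximal tubule cells, freshly isolated; 1000 cells/well, 5 hr settle, compound 40 hr 37 °C. CellTiter-Glo 20 min RT, luminescence read. AC50 by standard Hill fit.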

The nature of experiment [18]: Cell Viability - Mesenchymal (AID 546; active = well fitted curve in the direction sought with a large enough effect; an effect the other way counts as inactive or inconclusive;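 also: cells exposed to compound for 40 hours before reading; 0% = DMSO only and -100% = 100 µM tamoxifen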). In outline: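 Normal human renal glomerulus-derived kidney mesenchymal cells, 1000 per well in complete medium, were treated with compounds for 40 hr at 37 °C. Viability was read as intracellular ATP by CellTiter-Glo luminescence; AC50 values came from Hill-equation fits of qHTS concentration-response data.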
Experiment [19] concerns the target Lysosomal acid glucosylceramidase (Homo sapiens) (UniProt P04062). The experiment can be described thus: Glucocerebrosidase-p2 (AID 348; in the data active = potency below about 10 µM; also: potency is read from the fitted curve at half-maximal effect). The note with it: purified GBA, blue fluorogenic substrate, 40 min. The procedure, abridged:
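Compounds titrated from 0.6 nM upwards against 0.2 nM enzyme in pH 5.9 citric acid/KH2PO4, taurocholate, tween-20; blue fluorogenic substrate 80 uM, 40 min room temperature, stopped and read Ex 365/Em 440 for AC50.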

The target in experiment [20] is Cytochrome P450 1A2 (Homo sapiens) (UniProt P05177). The experiment can be described thus: p450-cyp1a2 (AID 410; calls by dose curve; also: potency is read from the fitted curve at half-maximal effect;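 as to activity change, negative = inhibition: -100% = full effect of reference inhibitor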). In outline: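 Human CYP1A2 (20nM) demethylated Luciferin-ME at its Km (100uM) in 100mM KPO4. After 10 min compound preincubation, NADPH regeneration ran the reaction 60 min at room temperature. Luciferin was read by luminescence, normalized to 57 uM furafylline.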

Values joined by “and” are separate entries in the source; they are usually repeats but may differ in a detail not shown here. Equal entries are not always repeated. Results filed as inconclusive are left out. A structure can be active in one record and inactive in another. Active and inactive are the calls of the source. Unless noted, calls follow the shape of the dose curve; as a rule, active = well fitted curve in either direction with a large enough effect (not every such curve was filed as active); inconclusive = small, poorly fitted or top-dose-only effect, or another doubt; inactive = flat fitted curve, though single readings scatter.

Sequence of Cytochrome P450 1A2 (Homo sapiens) (P05177 whole entry, looked up): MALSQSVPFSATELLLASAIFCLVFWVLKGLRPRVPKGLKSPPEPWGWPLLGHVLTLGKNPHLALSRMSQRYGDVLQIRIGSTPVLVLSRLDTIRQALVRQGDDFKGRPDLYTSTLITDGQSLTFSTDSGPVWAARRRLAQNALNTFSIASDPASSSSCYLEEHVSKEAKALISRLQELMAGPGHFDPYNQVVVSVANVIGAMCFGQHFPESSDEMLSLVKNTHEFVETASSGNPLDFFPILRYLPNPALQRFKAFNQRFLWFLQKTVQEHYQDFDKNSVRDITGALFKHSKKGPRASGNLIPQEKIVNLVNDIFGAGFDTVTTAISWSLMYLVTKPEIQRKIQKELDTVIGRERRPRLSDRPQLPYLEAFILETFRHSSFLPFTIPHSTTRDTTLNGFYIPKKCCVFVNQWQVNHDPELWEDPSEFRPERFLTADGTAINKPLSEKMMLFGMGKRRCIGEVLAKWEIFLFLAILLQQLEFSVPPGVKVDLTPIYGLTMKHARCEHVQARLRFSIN
Sequence of Glucocorticoid receptor (Homo sapiens) (P04150 whole entry, looked up): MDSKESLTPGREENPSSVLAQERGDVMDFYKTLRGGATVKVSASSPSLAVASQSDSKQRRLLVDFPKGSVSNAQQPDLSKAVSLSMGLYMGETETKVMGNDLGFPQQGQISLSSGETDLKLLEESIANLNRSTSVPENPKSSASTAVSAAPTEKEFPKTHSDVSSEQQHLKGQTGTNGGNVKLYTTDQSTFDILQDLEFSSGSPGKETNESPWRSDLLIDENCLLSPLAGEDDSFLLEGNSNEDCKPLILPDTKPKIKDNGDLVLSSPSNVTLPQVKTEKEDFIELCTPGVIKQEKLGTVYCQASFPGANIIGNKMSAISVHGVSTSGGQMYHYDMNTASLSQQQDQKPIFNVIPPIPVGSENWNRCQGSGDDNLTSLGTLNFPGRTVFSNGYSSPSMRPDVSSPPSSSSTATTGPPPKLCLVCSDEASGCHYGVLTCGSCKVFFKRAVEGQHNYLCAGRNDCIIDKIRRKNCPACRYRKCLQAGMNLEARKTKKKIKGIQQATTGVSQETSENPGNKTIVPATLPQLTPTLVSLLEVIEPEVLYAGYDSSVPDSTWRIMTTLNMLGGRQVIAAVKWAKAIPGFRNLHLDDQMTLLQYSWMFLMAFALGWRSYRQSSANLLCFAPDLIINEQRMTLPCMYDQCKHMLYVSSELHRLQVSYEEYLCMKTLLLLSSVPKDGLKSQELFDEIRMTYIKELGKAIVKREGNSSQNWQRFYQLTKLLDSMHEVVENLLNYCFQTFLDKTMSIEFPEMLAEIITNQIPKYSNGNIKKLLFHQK
Sequence of Lysosomal acid glucosylceramidase (Homo sapiens) (P04062 whole entry, looked up): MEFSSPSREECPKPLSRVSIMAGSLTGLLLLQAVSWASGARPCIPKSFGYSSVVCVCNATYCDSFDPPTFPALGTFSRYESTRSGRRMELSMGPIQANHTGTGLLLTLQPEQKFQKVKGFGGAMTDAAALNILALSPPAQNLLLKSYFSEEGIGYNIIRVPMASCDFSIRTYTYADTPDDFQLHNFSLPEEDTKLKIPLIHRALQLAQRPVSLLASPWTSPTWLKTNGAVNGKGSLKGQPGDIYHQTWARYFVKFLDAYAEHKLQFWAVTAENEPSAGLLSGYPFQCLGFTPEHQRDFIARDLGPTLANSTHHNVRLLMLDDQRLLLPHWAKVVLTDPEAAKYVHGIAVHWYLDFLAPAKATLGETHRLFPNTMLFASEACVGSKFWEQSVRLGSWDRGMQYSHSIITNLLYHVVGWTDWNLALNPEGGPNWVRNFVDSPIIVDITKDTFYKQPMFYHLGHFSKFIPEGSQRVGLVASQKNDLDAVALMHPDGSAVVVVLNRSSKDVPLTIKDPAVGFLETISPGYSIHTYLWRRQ

Turning to `NS(=O)(=O)c1cc2c(cc1Cl)NCNS2(=O)=O`, the call in experiment [1], in experiment [9], in experiment [12], in experiment [15] and in [18] was inactive. The Potency in experiment [2], in experiment [3], in experiment [4], in [5], in experiment [6] and in [7] was > 92 µM (inactive) each time. The Potency in experiment [10] was > 46 µM (inactive) and > 20.6 µM (inactive); in experiment [11], > 46 µM (inactive) and > 20.6 µM (inactive). For the same compound, the activity change, negative = inhibition in experiment [8] (at 17.2 µM (top of the series)) was 3.92% (inactive) and 9.7% (inactive); in experiment [8] (at 38 µM (top of the series)), 0.292% (inactive). For the same compound, in experiment [13], the activity change, negative = cytotoxicity is -6.72% (inactive). For the same compound, the Potency entry in [14], in [16] and in experiment [17] was “inactive” throughout.

For `CN(C)CCC=C1c2ccccc2C=Cc2ccccc21`, the Potency was > 11.4 µM (inactive) in experiment [19]; “inactive and 12.6 µM (active)” in experiment [20]; > 46 µM (inactive) and > 20.6 µM (inactive) in [10]; > 46 µM (inactive) and > 20.6 µM (inactive) and > 9.22 µM (inactive) in experiment [11]. In experiment [8] (at 7.69 µM (top of the series)), the activity change, negative = inhibition is -78.7% (active). In addition, the compound was called inactive in [9] and in experiment [12].

As for `CN1CCC(=C2c3ccccc3CC(=O)c3sccc32)CC1`, the result in experiment [1], in experiment [9] and in [12] was inactive. The Potency entry in experiment [20] was “inactive”. In [8] (at 17.2 µM (top of the series)), the activity change, negative = inhibition is -94.3% (active). Further, the Potency in experiment [10] was > 46 µM (inactive) and > 20.6 µM (inactive); in experiment [11], > 46 µM (inactive) and > 20.6 µM (inactive).

Turning to `Nc1nnc(-c2cccc(Cl)c2Cl)c(N)n1`, the outcome in [1], in [9] and in experiment [12] was inactive. Besides, in [20], the Potency result was “inactive”. The activity change, negative = inhibition in experiment [8] (at 17.2 µM (top of the series)) was -16.5% (inactive); in experiment [8] (at 38 µM (top of the series)), 15.4% (inactive).

On to `O=C1N(c2ccccc2)c2ccccc2C1(Cc1ccncc1)Cc1ccncc1`, for which the call in experiment [1], in experiment [9] and in experiment [12] was inactive. The Potency was 15.8 µM (active) in [20], > 46 µM (inactive) in experiment [10] and > 46 µM (inactive) in experiment [11]. The activity change, negative = inhibition in experiment [8] (at 38 µM (top of the series)) is -6.55% (inactive).

In the case of `CC(COc1ccccc1)N(CCCl)Cc1ccccc1` (stereo not drawn), the call in [1], in [9] and in experiment [12] was inactive. Further, the Potency in [2] is > 92 µM (inactive); in [5], 38.6 µM (active); in [6], > 92 µM (inactive); in experiment [10] it was > 20.6 µM (inactive); in experiment [16], 31.6 µM (active). Moreover, the activity change, negative = cytotoxicity in experiment [13] was -85.6% (active).

Regarding `NCCS(=O)(=O)O`, the compound was classed as inactive in [1], in experiment [9], in experiment [12], in experiment [15] and in experiment [18]. Moreover, the Potency in [2], in [3], in experiment [4], in [5], in experiment [6] and in experiment [7] was > 92 µM (inactive) each time. The Potency in [10] and in experiment [11] was > 46 µM (inactive) each time. Also, the activity change, negative = inhibition in [8] (at 38 µM (top of the series)) was 3.83% (inactive). Further, the activity change, negative = cytotoxicity in experiment [13] is -1.66% (inactive). Besides, the Potency result in [14], in experiment [16] and in experiment [17] was “inactive” each time.

The record behind these values is PubChem BioAssay (NCATS).
